Here are results for 40 compounds from PubChem BioAssay (Tox21).

Inconclusive results are not listed. The source made the active and inactive calls. The call rests on the fitted dose curve.

The nature of the experiment: qHTS assay to identify small molecule agonists of the NFkB signaling pathway - cell viability counter screen (AID 1159515). Further: nearly all actives have a fitted effect of over 55% in size. Conditions: NFkB-bla ME-180 viability, CellTiter-Glo luminescence, 5 h; series mostly up to 61 µM. The source says:
National Center for Advancing Translational Sciences [NCATS]
NIH Chemical Genomics Center [NCGC]
U.S. Environmental Protection Agency [EPA]
National Institutes of Environmental Health Sciences [NIEHS]
National Toxicology Program [NTP]
U.S. Food and Drug Administration [FDA]
Transcription factors and their stimulated target gene expression play pivotal roles across many cellular processes including responses to environmental stimuli. Proper regulation of associated pathways is critical to maintain cell health and function. Constitutive activation of transcription factor pathways has been implicated in tumors as it may block cellular functions such as apoptosis and lead to invasion and metastasis. One important transcription factor that stimulates gene expression in response to cytokines, UV radiation, and other stimuli is nuclear factor-kappa B (NFkB). To measure activation of the NFkB pathway, the CellSensor NFkB-bla ME-180 cell line (Life Technologies, Carlsbad, CA) that stably expresses beta-lactamase reporter gene under the regulation of a NF-kB response element was used. This assay allows measurement of the NFkB pathway activity induced by compounds in a ME-180 cell line. This system quantitates NF-kB activity using a FRET-based assay system where beta-lactamase expression disrupts FRET, allowing for fluorescent measurement of activity. This cell line has been used to screen the Tox21 10K compound library and to identify compounds that induce the NFkB pathway activity. The cytotoxicity of the Tox21 compound library against the NFkB-bla ME-180 cell line was tested in parallel by measuring cell viability using the CellTiter-Glo assay in the same wells.
Tox21 Assay Protocol Summary:
NFkB-bla ME-180 cells were dispensed at 2,000 cells/6 uL of assay medium per well into black wall/clear-bottom 1536-well plates using a Multidrop Combi (ThermoFisher Scientific, Waltham, MA) dispenser. After the assay plates were incubated at 37 C and 5% CO2 for an overnight, 23 nL of compounds dissolved in DMSO, positive controls or DMSO only was transferred to the assay plate by a Pintool station (Kalypsys, San Diego, CA). The assay plates were incubated at 37 C and 5% CO2 for 5 hr. One uL of LiveBLAzer B/G FRET substrate (Life Technologies) was added using a Flying Reagent Dispenser (Aurora Discovery, San Diego, CA) and the plates were incubated at room temperature for 1.5 hr. Fluorescence intensity (405 nm excitation, 460 nm and 530 nm emissions) was measured using an Envision plate reader (PerkinElmer, Shelton, CT). For cytotoxicity, 3 ul/well of CellTiter-Glo reagent was added into the assay plates using an FRD. After 30 min incubation at room temperature, the luminescence intensity was measured using a ViewLux plate reader (PerkinElmer).
On the technique in general: qHTS replaces the single test concentration by a dilution series.
For `CC(=O)NS(=O)(=O)c1ccc(N)cc1`, the call was inactive. Under `Cc1ccc(S(=O)(=O)NC(=O)NN2CCCCCC2)cc1` stands “inactive”; under `Cn1c(=O)c2[nH]cnc2n(C)c1=O`, “inactive”.

Take `CCCC(CCC)C(=O)O`: the outcome was inactive. The value for `CC(O)C(=O)O` (stereo not given) was “inactive”; that for `C[C@]12C=CC(=O)C=C1CC[C@@H]1[C@@H]2[C@@H](O)C[C@@]2(C)[C@H]1CC[C@]2(O)C(=O)CO` was “inactive”. The value for `CCCCC1C(=O)N(c2ccccc2)N(c2ccccc2)C1=O` was “inactive”.

With `Nc1ccn([C@H]2CC[C@@H](CO)O2)c(=O)n1`, the compound was called inactive. Take `O=C(O)/C=C\C(=O)O`: the call was inactive.

Consider `CC(=O)OCC(COC(C)=O)OC(C)=O`, for which the outcome was inactive. The value for `NS(=O)(=O)c1cc(C(=O)O)c(NCc2ccco2)cc1Cl` was “inactive”; that for `NC(=O)c1ccccc1O` was “inactive”.

With `NNC(=O)c1ccncc1`, the compound was called inactive.

Regarding `Oc1ccc(/C=C/c2cc(O)cc(O)c2)cc1`, the result was inactive.

For the compound `Cc1cc(=O)n(-c2ccccc2)n1C`, the compound was called inactive. For `NC(N)=NC(=O)c1nc(Cl)c(N)nc1N`, the compound was called inactive. Under `N=C(N)c1ccc(OCCCCCOc2ccc(C(=N)N)cc2)cc1` stands “inactive”. The value for `CCOc1ccc(NC(=O)CC(C)O)cc1` (stereo not given) was “inactive”; that for `Nc1ccc(C(=O)O)cc1` was “inactive”; that for `NC(N)=O` was “inactive”. With `OC(Cn1cncn1)(Cn1cncn1)c1ccc(F)cc1F`, the compound was classed as inactive. The value for `NC(=O)c1cnccn1` was “inactive”; that for `Cn1cc[nH]c1=S` was “inactive”. Under `C1N2CN3CN1CN(C2)C3` stands “inactive”; under `O=C(O)c1cc(N=Nc2ccc(S(=O)(=O)Nc3ccccn3)cc2)ccc1O`, “inactive”. For `O=c1cc[nH]c(=S)[nH]1`, the call was inactive. The value for `Nc1ccc(S(=O)(=O)Nc2nccs2)cc1` was “inactive”. Consider `O=C(O)CCCCCCCC(=O)O`, for which the call was inactive. For `CCCCC(CC)COC(=O)/C=C/c1ccc(OC)cc1` (stereo not given), the compound was called inactive. The value for `Nc1ccc(S(=O)(=O)c2ccc(N)cc2)cc1` was “inactive”; that for `CC(=O)Nc1nnc(S(N)(=O)=O)s1` was “inactive”. As to `COc1c2occc2cc2ccc(=O)oc12`, the outcome was inactive. `NC(=O)NC1NC(=O)NC1=O` (stereo not given): the result was inactive. Regarding `CNC[C@H](O)c1cccc(O)c1`, the result was inactive. Take `CCCC(O)C(CC)CO` (stereo not given): the outcome was inactive.

Consider `O=C(c1ccccc1)C(O)c1ccccc1` (stereo not given), for which the outcome was inactive. Under `O=c1ccc2ccccc2o1` stands “inactive”; under `Cc1noc(NS(=O)(=O)c2ccc(N)cc2)c1C`, “inactive”; under `O=NO`, “inactive”. Under `O=C(C1CCCCC1)N1CC(=O)N2CCc3ccccc3C2C1` (stereo not given) stands “inactive”.
